From PubChem
Only some compounds are listed: those with a hit (about 3.6% of all), similar ones and a draw of the others.
Pf apPOL inh = Pf-apPOL DNA polymerase inhibition; 210,000 compounds, 0.25% hits; inhibition, % at 10 µM; AID 1794808; Recombinant Pf-apPOL, molecular beacon fluorescence, 1.5 h
mHTT-CaM PPI inh = disrupts binding of mutant huntingtin to calmodulin. P42858. inhibition, % at 15 µM. 190,000 compounds, 3.6% hits. AlphaScreen His-mHTT/GST-CaM binding, luminescence. AID 1671202;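 note: 0% = both proteins with DMSO and 100% = one protein alone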
* hit, by the source's call. Cut-off read from the data, not from the text of the source: active = inhibition above about 50%; inactive = the rest.

What do the screens show for `O=C(O)c1cccc(Nc2nc(-c3ccccn3)cs2)c1`?
Pf apPOL inh: -4.1; mHTT-CaM PPI inh: 96.0*

How did O=C1NC(=O)C(=Cc2cccn2-c2ccc(Cl)cc2)C(=O)N1 do in these assays?
Pf apPOL inh: 37.0; mHTT-CaM PPI inh: 66.0*

What do the screens show for `Cc1csc(COc2ccc(C(=O)Nc3cccc(NS(C)(=O)=O)c3)cc2)n1`?
Pf apPOL inh: -7.3; mHTT-CaM PPI inh: 7.3

What do the screens show for `O=C(Nc1ccc(F)cc1)OCCN1CCCC12CCC(c1ccccc1)CC2` (centres undefined)?
Pf apPOL inh: -3.2; mHTT-CaM PPI inh: -14.6

Results for CN(C)c1cccc(C(=O)N2CCC(CCOc3ccccc3)CC2)c1 ?
Pf apPOL inh: -1.6; mHTT-CaM PPI inh: 86.2*

How did Cc1nc([N+](=O)[O-])c2n1CC(c1ccccc1)=NN2c1ccc([N+](=O)[O-])cc1 do in these assays?
Pf apPOL inh: -3.7; mHTT-CaM PPI inh: 58.0*

Results for O=C(Nc1ccc(F)cc1F)Nc1nccn(-c2ccc(F)cc2)c1=O ?
Pf apPOL inh: -0.3; mHTT-CaM PPI inh: -5.8

What do the screens show for `CC(=O)NCCc1csc(C2CCCN(C(=O)c3ccc(Cl)s3)C2)n1` (centres undefined)?
Pf apPOL inh: -4.5; mHTT-CaM PPI inh: -7.1

What do the screens show for `C=CCc1c(C)c(C#N)c2nc3ccccc3n2c1NCCCN(CC)CC`?
Pf apPOL inh: -74.3; mHTT-CaM PPI inh: -6.0

How did CCOc1cccc2cc(-c3cc(=O)oc4cc5c(cc34)CCC5)oc12 do in these assays?
Pf apPOL inh: -3.9; mHTT-CaM PPI inh: -3.5

Results for Cc1ccc(N2NC(=O)/C(=C\c3cccc(Br)c3)C2=O)cc1 ?
Pf apPOL inh: -0.6; mHTT-CaM PPI inh: 71.0*

How did c1ccc2c(Cc3c[nH]c4ccc(-c5ccncc5)cc34)c[nH]c2c1 do in these assays?
Pf apPOL inh: 3.1; mHTT-CaM PPI inh: 100.1*

What do the screens show for `Cc1cc(OCC(=O)Nc2ccc(C(C)C)cc2)nc(N2CCCCC2)n1`?
Pf apPOL inh: -0.5; mHTT-CaM PPI inh: -7.5

What do the screens show for `CCC(=O)NCc1csc(C2CCN(C(=O)c3cccc(C)c3)CC2)n1`?
Pf apPOL inh: -3.0; mHTT-CaM PPI inh: -6.1

How did CCn1c2c(c3ccccc31)CN(C(=O)c1ccc(C#N)cc1)CC2 do in these assays?
Pf apPOL inh: -4.1; mHTT-CaM PPI inh: 54.3*

How did Cc1cccc2nc(CSc3n[nH]c(N)n3)cc(=O)n12 do in these assays?
Pf apPOL inh: 52.5*; mHTT-CaM PPI inh: 2.0

Results for COc1ccc(CNc2ccc3c(c2)CCC3)cc1Br ?
Pf apPOL inh: 4.2; mHTT-CaM PPI inh: 76.8*

Results for COc1ccccc1N1CCN(S(=O)(=O)c2ccc(OC)c([N+](=O)[O-])c2)CC1 ?
Pf apPOL inh: -4.9; mHTT-CaM PPI inh: 14.4

How did Cc1ccc2nc(/C(C#N)=C/c3cc([N+](=O)[O-])ccc3O)[nH]c2c1 do in these assays?
Pf apPOL inh: -4.4; mHTT-CaM PPI inh: 4.4

How did O=C1CSC(c2ccc3c(c2)OCO3)N1c1ccc(Cl)c(Cl)c1 (centres undefined) do in these assays?
Pf apPOL inh: -5.8; mHTT-CaM PPI inh: -12.0

How did CC(C)c1ccc(-n2ccnc(NC(=O)c3ccccn3)c2=O)cc1 do in these assays?
Pf apPOL inh: -21.9; mHTT-CaM PPI inh: 91.1*

What do the screens show for `COc1ccc(NC(=O)c2c(NCc3ccccn3)sc3c2CCCC3)c(OC)c1`?
Pf apPOL inh: -18.0; mHTT-CaM PPI inh: 53.0*

How did CCOc1ccc(CN2CCCC2c2cc(C)no2)cc1OC (centres undefined) do in these assays?
Pf apPOL inh: 2.4; mHTT-CaM PPI inh: 2.6

Results for O=C1C=CC2=C3c4cc(O)c(O)cc4CC3(O)COC2=C1O (centres undefined) ?
Pf apPOL inh: 50.2*

What do the screens show for `FC(F)C(F)(F)C1=CC(c2ccccc2)=NCCN1`?
Pf apPOL inh: -3.1; mHTT-CaM PPI inh: -2.0

How did O=C(NCc1ccncc1)C1CCN(c2cc(N3CCSCC3)ncn2)CC1 do in these assays?
Pf apPOL inh: -6.9; mHTT-CaM PPI inh: -3.9

What do the screens show for `CCCOc1ccc(C(=O)Nc2ccccc2[N+](=O)[O-])cc1`?
Pf apPOL inh: -9.3; mHTT-CaM PPI inh: 29.1

Results for COc1ccc(C2CC(=O)C3=C(C2)Nc2ccccc2NC3c2ccc(Cl)c([N+](=O)[O-])c2)cc1 (centres undefined) ?
Pf apPOL inh: -14.7; mHTT-CaM PPI inh: 52.0*

What do the screens show for `Clc1cccc(CN2CCc3nc(N4CCN(c5ncccn5)CC4)ncc3C2)c1`?
Pf apPOL inh: -6.5; mHTT-CaM PPI inh: 100.3*

Results for O=C(c1ccccn1)N1CCc2[nH]nc(-c3ccccc3)c2C1 ?
Pf apPOL inh: -10.4; mHTT-CaM PPI inh: -3.7

How did N#Cc1c(Nc2ccc(F)cc2)sc2c(O)cc(=O)[nH]c12 do in these assays?
Pf apPOL inh: -2.7; mHTT-CaM PPI inh: 51.0*

How did O=S(=O)(Nc1nc2n(n1)C(c1ccccc1)C=C(c1ccc(Cl)cc1)N2)c1ccccc1 (centres undefined) do in these assays?
Pf apPOL inh: -3.0; mHTT-CaM PPI inh: 5.0

What do the screens show for `COc1ccc(Cl)cc1NC(=O)N1CCC2(CC1)Nc1ccccc1-n1cccc12`?
Pf apPOL inh: -6.3; mHTT-CaM PPI inh: 32.4

What do the screens show for `CCN1CCN(C2CCN(C(=O)c3ccc(C)cc3)CC2)C1=O`?
Pf apPOL inh: -4.9; mHTT-CaM PPI inh: -9.3

How did CSc1nnc2c(n1)OC(c1cc3c(cc1[N+](=O)[O-])OCO3)N(C(C)=O)c1ccccc1-2 (centres undefined) do in these assays?
Pf apPOL inh: 0.8; mHTT-CaM PPI inh: 10.0

How did CC1(C)CC(=O)C2=C(C1)N(c1ccc(Cl)cc1)C(N)=C(C#N)C2c1cccs1 (centres undefined) do in these assays?
Pf apPOL inh: -2.3; mHTT-CaM PPI inh: 31.0

What do the screens show for `O=C(Cc1ccccc1F)N1CCCC(c2ccnc(Nc3ccccc3)n2)C1` (centres undefined)?
Pf apPOL inh: -1.9; mHTT-CaM PPI inh: 85.6*

What do the screens show for `COc1ccc(OC)c(Nc2nc(-c3ccncc3)cs2)c1`?
Pf apPOL inh: -10.0; mHTT-CaM PPI inh: 6.1

Results for Cc1ccc(Cl)cc1NC(=O)N1CCC2(CC1)Nc1cc(F)ccc1-n1cccc12 ?
Pf apPOL inh: 0.1; mHTT-CaM PPI inh: 29.4

What do the screens show for `CCOc1cc(CNC(=O)c2ccc3c(c2)NC(=O)C2CCCCN32)ccc1OC` (centres undefined)?
Pf apPOL inh: -0.8; mHTT-CaM PPI inh: 8.6

What do the screens show for `CCOc1cc(/C=C2\SC(=N)N(c3nccs3)C2=O)ccc1OCCN1CCOCC1`?
Pf apPOL inh: -3.2; mHTT-CaM PPI inh: 51.0*

How did Cn1ccc2c(-c3ccc(F)cc3)cc3c(c21)C1CCC3O1 (centres undefined) do in these assays?
Pf apPOL inh: -7.8; mHTT-CaM PPI inh: 23.0

How did Cc1cc(NC(=O)C(=O)NCC(c2ccsc2)N2CCCC2)c2ccccc2n1 (centres undefined) do in these assays?
Pf apPOL inh: 1.3; mHTT-CaM PPI inh: -5.4

What do the screens show for `Cc1cc(NC(=O)CN2CCc3ccccc3C2C(=O)N2CCCCC2)ccc1F` (centres undefined)?
Pf apPOL inh: -1.1; mHTT-CaM PPI inh: 2.1

Results for COc1ccc(/C=C2/CN(C)C/C(=C\c3ccc(OC)c(OC)c3OC)C2=O)c(OC)c1OC ?
Pf apPOL inh: 5.1; mHTT-CaM PPI inh: 8.0

What do the screens show for `CC1CCN(C(=O)CSc2cn(Cc3ccccc3Cl)c3ccccc23)CC1`?
Pf apPOL inh: -5.4; mHTT-CaM PPI inh: 58.0*

Results for COc1ccc(S(=O)(=O)N2CCCC(C)(C(=O)NCc3ccccc3C)C2)cc1 (centres undefined) ?
Pf apPOL inh: -0.9; mHTT-CaM PPI inh: -0.3

Results for Cc1cc(C)c(S(=O)(=O)N=C2C=C(Br)C(=O)c3ccccc32)cc1C ?
Pf apPOL inh: 2.5; mHTT-CaM PPI inh: 41.0

How did CCn1ccc2oc(C)c(C(=O)N3CCN(c4ccc(Cl)cc4)CC3)c2c1=O do in these assays?
Pf apPOL inh: -4.6; mHTT-CaM PPI inh: 36.7

Results for COc1cc(NS(=O)(=O)c2ccc(NC(=O)c3cc(OC)c(OC)c(OC)c3)cc2)ncn1 ?
Pf apPOL inh: 2.7; mHTT-CaM PPI inh: 3.0
